# Test results from PubChem BioAssay AID686978 (National Center for Advancing Translational Sciences (NCATS), 2013).
# Values joined by “and” are separate entries in the source; they are usually repeats but may differ in a detail not shown here. Equal values may be shown once. About 64,000 (15%) of roughly 420,000 compounds were called active. Another 27% or so got no clear call; they are omitted. Calls follow the shape of the dose curve; as a rule, active = well fitted inhibition curve with a large enough effect; inconclusive = small, poorly fitted or top-dose-only effect; inactive = flat fitted curve, though single readings scatter. These entries were drawn from the full list.
# Test: qHTS for Inhibitors of human tyrosyl-DNA phosphodiesterase 1 (TDP1): qHTS in cells in absence of CPT; also: nearly all actives have a fitted effect of over 55% in size
# Settings: DT40 Tdp1-/- hTDP1 cells, no CPT, ATP luminescence, 48 h; activity change, negative = growth inhibition: at 46.2 µM (top of the series)
# Summary of the method: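 Luminescent ATP content (CellTiter-Glo) served as the growth readout. Knockout chicken DT40 cells expressing human TDP1 were exposed to compounds without camptothecin for a minimum 48 hr at 37 °C.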
# % is scaled to controls: 0 for no effect and ±100 for the full control effect; potency is read from the fitted curve at half-maximal effect.
SMILES,"activity change, negative = growth inhibition",Potency
Cc1cccc(-n2c(=O)c3c(c4cc(C)ccc4n3C)n(CC(=O)Nc3ccccc3Cl)c2=O)c1,-9.55% (inactive),–
Cn1cc[n+](C)c1COc1ccc(C=O)cc1,2.67% (inactive),–
O=C(CCC1CCCN(C(=O)c2ccc(F)c(F)c2)C1)N1CCN(c2ccccn2)CC1 (stereo not drawn),–,18.4 µM (active)
O=C(CCS(=O)(=O)c1cc(Br)cc2c1N(C(=O)C1CC1)CC2)Nc1ccc(C(F)(F)F)cc1,-6.43% (inactive),–
COc1ccc(NC(=O)c2cc3cc(C)ccc3n2C)cc1,-27.1% (inactive),–
CCCCNS(=O)(=O)c1ccc(S(=O)(=O)n2cnc3ccccc32)cc1,2.54% (inactive),–
O=C(c1ccco1)N1CCN(C(=S)Nc2cc(F)cc(F)c2)CC1,-3.94% (inactive),–
CCOc1ccc(CCN2C(=S)N([C@@H](CC(C)C)CN3CCC[C@@H]3CN3C(=S)NC[C@@H]3Cc3ccc(O)cc3)C[C@@H]2CC(C)C)cc1,–,23.1 µM (active)
CC1CCCC(C)N1C(=O)COC(=O)COc1ccccc1C#N (stereo not drawn),14.7% (inactive),–
Cc1cc(=O)cc(C)[nH]1,-0.466% (inactive),–
c1ccc2c(Nc3ccncc3)nc(-c3ccoc3)nc2c1,–,20.6 µM (active)
CN(C)c1cc(N)c2ccccc2n1 (tested in a mixture with another compound),-26.8% (inactive),–
CN(CC(=O)O)S(=O)(=O)c1ccc2oc3ccccc3c2c1,1.02% (inactive),–
CN1CCN(c2ccccc2NC(=O)COc2ccc(C3CCCCC3)cc2)CC1,–,16.4 µM (active)
CC(=O)c1ccc(NC(=O)C(C)N(C)CC(=O)Nc2ccccc2Cl)cc1 (stereo not drawn),-1.04% (inactive),–
O=c1[nH]c2ccccc2n1C1CCN(CCOc2ccccc2)CC1,–,4.11 µM (active)
CC(C)c1nc(-c2ccccn2)no1,-11.4% (inactive),–
CCOCc1nnc(NC(=O)CSc2ccc(C)cc2)s1,-19.2% (inactive),–
O=C(NCCN1CCCC(O)C1)c1cc(COc2c(F)cccc2F)on1 (stereo not drawn),26.9% (inactive),–
C[C@H](NC(=O)C1CC(=O)N(c2ccc3c(c2)OCCO3)C1)C(=O)N1CCC(C(=O)O)CC1 (stereo partly drawn),17.9% (inactive),–
COCCc1nn2c(=O)cc(COC(=O)c3cc(OC)c(OC)c(OC)c3)nc2s1,-13.2% (inactive),–
CC(=O)c1ccc(NC(=O)Cn2c(=O)oc3ccccc32)cc1,-10.3% (inactive),–
Cc1cc(OCC(=O)Nc2c(C)n(C)n(-c3ccccc3)c2=O)ccc1[N+](=O)[O-],1.98% (inactive),–
COc1ccc(CCN2CNc3c(c(=O)n(C)c(=O)n3C)C2)cc1OC,-22.6% (inactive),–
CCC1=Nc2cc(C(=O)NCCCOC(C)C)ccc2Sc2ccc(C)cc21,–,0.517 µM (active)
CSc1nc(-c2ccccc2Cl)nc2c1Cc1c(CO)cnc(C)c1O2,–,18.4 µM (active)

SMILES,"activity change, negative = growth inhibition",Potency
CSc1cccc(NC(=S)N(C(C)C)C(C)c2ccccn2)c1 (stereo not drawn),–,8.2 µM (active)
COCCNC(=O)C1CCN(C(=O)C2CC(=O)N(c3ccc(C)cc3)C2)CC1 (stereo not drawn),-29.2% (inactive),–
CC(=O)N/C(=C\c1ccc(F)cc1)C(=O)NC(Cc1ccccc1)C(=O)O (stereo not drawn),8.07% (inactive),–
O=C(NC(=S)NC1CCSC1=O)c1ccccc1F (stereo not drawn),-106% (inactive),–
CC(C)(C)C1CCC(OC(=O)CCC(=O)Nc2ccccc2)CC1 (stereo not drawn),-2.86% (inactive),–
O=C(CCn1c(=O)oc2ccccc21)Nc1ccon1,-1.36% (inactive),–
COCC(C)n1c(SCc2ccc(C(=O)OC)o2)nc2ccccc2c1=O (stereo not drawn),–,8.2 µM (active)
COc1ccc(C2CC(c3cccs3)=NN2C(=O)CCC(=O)O)cc1OC (stereo not drawn),3.1% (inactive),–
COc1ccccc1OCCn1c(SCC(N)=O)nc2ccccc21,-6.59% (inactive),–
O=C(Nc1cccnc1)c1ccc(Cl)cc1[N+](=O)[O-],1.36% (inactive),–
Cc1ccc(C(=O)COC(=O)CCN2C(=O)C3C4CC(C(Br)C4Br)C3C2=O)cc1 (stereo not drawn),2.81% (inactive),–
Cn1c(=O)c2c(nc(N3CCOCC3)n2CCNC2=NCCC2)n(C)c1=O,-1.9% (inactive),–
COc1ccc(C(=O)NCc2ccc(C)cc2)cc1S(=O)(=O)N1CCCC1,0.964% (inactive),–
O=C(c1cnc(Cl)c(Cl)c1)N1CCN(S(=O)(=O)c2ccc(F)cc2)CC1,-27.7% (inactive),–
O=C(Nc1ccc(Br)cn1)c1ccc([N+](=O)[O-])cc1Cl,-27.6% (inactive),–
COc1ccc(/C=C/C(=O)NC(=S)NN2CCCCC2c2cccnc2)cc1 (stereo not drawn),-37.1% (inactive),–
CCOC(=O)c1c(S(=O)(=O)N2CCCC(C(=O)NCc3cccc(C)c3)C2)c(C)n(C)c1C (stereo not drawn),-4.19% (inactive),–
O=C(O)CSC(NC(=O)c1cccnc1)(C(F)(F)F)C(F)(F)F,-1.73% (inactive),–
CC(Nc1ccccc1)c1cccnc1 (stereo not drawn),4.56% (inactive),–
Cn1c(=O)c(C(=O)O)nn(-c2ccccc2)c1=O,–,16.4 µM (active)
Cc1ccc(-n2c(SCC(=O)Nc3ncc(Cl)cc3Cl)nc3ccccc32)cc1,–,13 µM (active)
CCC1CCCCN1CCCNC(=O)C1CCC(Cn2c(=O)[nH]c3ccccc3c2=O)CC1 (stereo not drawn),4.53% (inactive),–
Cc1nnc(SCC(=O)Nn2cnnc2)s1,-9.49% (inactive),–
CN(C(=N)N)c1ccc(/C=C2\C=Cc3ccccc32)cc1,–,2.82 µM (active)
CC1=CC(C)(C)NC(=S)N1NC(=O)c1ccccc1Cl,-4.62% (inactive),–
COc1cc(/C=C2\C(=N)N3N=C(CC(=O)N4CCOCC4)SC3=NC2=O)cc(OC)c1OC,12.8% (inactive),–

SMILES,"activity change, negative = growth inhibition",Potency
Cc1cccc(C)c1NC(=O)CSc1nnc(-c2ccccc2)n1Cc1ccc2c(c1)OCO2,-17.4% (inactive),–
Cc1cc(C)n2nc(C(=O)OCC(=O)N(CCC#N)c3ccc(F)cc3)nc2n1,2.76% (inactive),–
CC(=O)c1cccc(CN2CCC(CO)(Cc3ccccc3)CC2)c1,-3.52% (inactive),–
CN(Cc1ccccc1)c1ncnc2onc(-c3ccc(F)cc3)c12,–,18.4 µM (active)
CCC(=O)c1ccc(OCC(=O)OCC(=O)NC2CCCCCC2)cc1,-17% (inactive),–
CN(C(=O)COC(=O)Cn1cnc2c1c(=O)n(C)c(=O)n2C)C1(C#N)CCCCC1,0.855% (inactive),–
C[C@@H]1CN([C@@H](C)CO)C(=O)c2cc(NC(=O)C3CC3)ccc2O[C@H]1CN(C)C,-12.9% (inactive),–
COc1ccc(CC(=O)N2N=C(C)CC2(O)C(F)(F)F)cc1 (stereo not drawn),–,3.26 µM (active)
CS(=O)(=O)N1CCC2(CC1)CN(Cc1cc(C(F)(F)F)cc(C(F)(F)F)c1)C2,0.577% (inactive),–
O=C(/C=C/c1c(F)cccc1Cl)Nc1nn[nH]n1,1.45% (inactive),–
O=C(NC1CCCCC1)c1ccc(CNc2c(N3CCOCC3)c(=O)c2=O)cc1,-6.18% (inactive),–
CC(=O)Nc1ccc(NC(=O)c2sc3nc4c(c(-c5ccc(C)cc5)c3c2N)CCC4)cc1,-9.97% (inactive),–
CC(NC(=S)Nc1ccc(OC(F)F)cc1)c1ccc(F)cc1 (stereo not drawn),–,16.4 µM (active)
O=C(NCCc1ccccn1)c1cc(C(=O)C2CCCCC2)c[nH]1,-23.5% (inactive),–
COc1cccc2c(N/N=C/c3ccco3)cc(C)nc12,4.74% (inactive),–
CCCCc1ccc(NC(=S)N2CCCC(CO)C2)cc1 (stereo not drawn),-12.3% (inactive),–
COc1ccc(CCNC(=O)CN2C(=O)COc3ccc(S(=O)(=O)N4CCCC4)cc32)cc1OC,-1.61% (inactive),–
COc1ccc(NS(=O)(=O)c2ccc(NC(=S)NC(=O)CC(C)C)cc2)cc1,–,18.4 µM (active)
Cc1c(C(=O)NCc2ccccc2)cnn1-c1ccccc1,-3.89% (inactive),–
CC1CN(Cc2ccccc2)C(=S)NC1=O (stereo not drawn),-1.83% (inactive),–
COc1cc(NS(=O)(=O)c2ccc3ccccc3c2)c2ncccc2c1,–,7.31 µM (active)
CC(C(=O)O)N1C(=O)c2cccc3cccc1c23 (stereo not drawn),-21.4% (inactive),–
O=C(c1c(Cl)cccc1Cl)N1CCN(c2cccc3[nH]ccc23)CC1,-22.9% (inactive),–
O=C(c1cc(COc2ccc(F)cc2F)on1)N1CCOCC1,3.74% (inactive),–
CCN(CC)C(=O)C1=C(C)N(Cc2ccc(C(C)(C)C)cc2)C(=O)C(CC(=O)NCc2cccc3ccccc23)C1 (stereo not drawn),–,16.4 µM (active)
Cc1cc(/C=N/Nc2ccc([N+](=O)[O-])cn2)c(C)n1-c1cccc(C(=O)O)c1,13.9% (inactive),–

SMILES,"activity change, negative = growth inhibition",Potency
Cc1ccc(C(c2sc3nc(C)nn3c2O)N2CCN(c3ccc(F)cc3)CC2)cc1 (stereo not drawn),-20.8% (inactive),–
Cc1[nH]c(C)c(S(=O)(=O)N2CCC(C)CC2)c1C(=O)N1CCCC1,3.3% (inactive),–
COc1cccc(OCCn2c(-c3ccc(Br)cc3)nc3ccccc3c2=O)c1,-7% (inactive),–
CCN(CC)P(=O)(/C(Cl)=C\Nc1c(C)n(C)n(-c2ccccc2)c1=O)N(CC)CC,-4.15% (inactive),–
CC1=NN(C(N)=S)C(=O)C1N=Nc1cc(Cl)ccc1Cl (stereo not drawn),–,3.66 µM (active)
Cc1ccc(C(=O)C[n+]2cc(-c3ccccc3)n3c2CCCCC3)cc1,–,3.16 µM (active) and 1.46 µM (active)
COc1ccc(OCC(=O)NCCS(=O)(=O)N2CCN(c3ccc(F)cc3)CC2)cc1,7.95% (inactive),–
Cc1cc(Br)cn2c(Cc3ccccc3C(F)(F)F)c(-c3ccc(Cl)cc3)nc12,-22.3% (inactive),–
C/C(=N\NS(=O)(=O)c1ccc(Cl)cc1)c1ccc(NC(=O)c2ccco2)cc1,-12.3% (inactive),–
CC(Sc1nncs1)C(=O)NCc1ccc2c(c1)OCO2 (stereo not drawn),-15.6% (inactive),–
CCN(CC)C(=O)CSc1nnc(-c2ccc(S(=O)(=O)NCc3ccccc3Cl)cc2)o1,-18.3% (inactive),–
O=C(Nc1ccncc1)c1cc2ccccc2o1,–,8.2 µM (active)
O=C(c1cn(-c2ccccc2)nc1-c1cccnc1)N1CCCCC1,-1.78% (inactive),–
CC(=O)c1c(C)[nH]c(C(=O)NCCCN2CCCC2)c1C,5.85% (inactive),–
O=C(COC(=O)c1ccc(N2CCCC2=O)cc1)c1ccc(OC(F)F)cc1,-19.2% (inactive),–
COc1ccc(CCNC(=O)CN(c2ccccc2)S(C)(=O)=O)cc1OC,9.69% (inactive),–
Cc1cc(C)nc(NC(=O)Nc2ccccc2C(F)(F)F)n1,–,18.4 µM (active)
CC(C)(O)CCC(O)[C@@](C)(O)C1CC[C@]2(O)C3=CC(=O)C4CC(O)C(O)C[C@]4(C)C3CC[C@]12C (stereo partly drawn),-4.62% (inactive),–
C/C=C/C(=O)Nc1nnc(C(C)C)s1,-22.6% (inactive),–
CCOC(=O)N1CCC(Nc2c(NCCCN3CCN(CC)CC3)c(=O)c2=O)CC1,-10.5% (inactive),–
COCCCNC(=O)CNC(=S)N(Cc1cc(OC)c(OC)c(OC)c1)C1CCCC1,7.92% (inactive),–
CC(=O)c1cnc(SCCN2C(=O)c3ccccc3C2=O)nc1C,-15.3% (inactive),–
Cc1cnc(NC(=O)C2CCCC2)s1,-8.92% (inactive),–
COc1ccc(OC)c(NC(=O)C2CCCN2S(=O)(=O)c2cccc3nsnc23)c1 (stereo not drawn),-11.2% (inactive),–
O=C(N1CCCC1)C12CC3CC(C1)CC(C(=O)N1CCCC1)(C3)C2,-19% (inactive),–
